Screening data: PubChem, National Center for Advancing Translational Sciences (NCATS)
USP1 inh: Inhibitors of USP1/UAF1: Primary Screen; recombinant USP1/UAF1, Ub-Rhodamine cleavage fluorescence; Potency, µM (top dose mostly 57.1 µM), for inactives: at the highest dose activity change, negative = inhibition, usual class: inhibitors; hit rate 0.23% among 390,000; Ubiquitin carboxyl-terminal hydrolase 1 (Homo sapiens), O94782; also: potency is read from the fitted curve at half-maximal effect; % is scaled to controls: 0 for no effect and ±100 for the full control effect; nearly all actives have a fitted effect of over 60% in size
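In this screen, compounds sit with the deubiquitinase complex (1nM) for 15 min at room temperature before Ub-Rho is added at 150nM final. Fluorescence rise is then followed for 6 reads every 60 seconds.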
EPAC1 agonist: qHTS for Agonist of cAMP-regulated guanine nucleotide exchange factor 3 (EPAC1): primary screen; Rap guanine nucleotide exchange factor 3 (Homo sapiens), O95398; EPAC1 agonist qHTS, biochemical assay; response scale: 100% = response to 6.5 mM cAMP; Potency, µM (doses to about 154 µM), for the others: at the top dose activation, hits mostly activators; hit rate 0.073% among 360,000; AID 720707, 2013; also: potency is read from the fitted curve at half-maximal effect; nearly all actives have a fitted effect of over 60% in size
Target sequence (O95398 whole entry, looked up): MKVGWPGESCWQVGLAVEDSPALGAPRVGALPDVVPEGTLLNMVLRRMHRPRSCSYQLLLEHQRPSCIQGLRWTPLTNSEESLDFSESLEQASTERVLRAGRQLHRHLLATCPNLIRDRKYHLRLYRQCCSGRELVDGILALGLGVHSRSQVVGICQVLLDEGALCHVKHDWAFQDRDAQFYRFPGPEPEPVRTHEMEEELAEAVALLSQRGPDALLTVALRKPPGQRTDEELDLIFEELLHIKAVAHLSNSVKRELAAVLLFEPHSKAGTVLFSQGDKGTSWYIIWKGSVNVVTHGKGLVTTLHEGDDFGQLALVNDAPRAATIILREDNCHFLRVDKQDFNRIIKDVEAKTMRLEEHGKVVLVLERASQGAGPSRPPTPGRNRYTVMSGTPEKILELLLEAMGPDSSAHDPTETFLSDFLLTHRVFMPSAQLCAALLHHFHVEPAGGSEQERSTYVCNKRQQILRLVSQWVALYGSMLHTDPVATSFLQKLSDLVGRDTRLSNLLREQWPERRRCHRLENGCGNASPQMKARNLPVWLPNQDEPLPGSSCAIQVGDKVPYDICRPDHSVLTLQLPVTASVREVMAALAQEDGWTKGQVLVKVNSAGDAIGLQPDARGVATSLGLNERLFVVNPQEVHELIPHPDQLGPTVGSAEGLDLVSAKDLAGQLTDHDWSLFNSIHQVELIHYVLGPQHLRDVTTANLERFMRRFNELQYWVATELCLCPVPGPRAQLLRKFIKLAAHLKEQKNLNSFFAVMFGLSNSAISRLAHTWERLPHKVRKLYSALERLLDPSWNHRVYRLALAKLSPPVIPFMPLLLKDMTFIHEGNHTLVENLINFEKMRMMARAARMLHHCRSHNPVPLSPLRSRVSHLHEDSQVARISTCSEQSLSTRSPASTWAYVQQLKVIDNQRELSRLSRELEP
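Multi-concentration qHTS readout: loss of Rap1B-bound BODIPY-GDP fluorescence driven by 100 nM EPAC1 with excess GDP (50 uM), monitored kinetically at room temperature; agonist response expressed relative to 6.5 mM cAMP.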
FBPA coupling cs: qHTS Assay for Inhibitors of Fructose-1,6-bisphosphate Aldolase from Giardia Lamblia: Coupling assay counterscreen; coupling enzyme system counterscreen, AmpLite Red fluorescence; activity change, negative = inhibition, % at 58.2 µM, hits read low; hit rate 0.67% among 290,000; AID 2472, 2010; in the data active = activity change below about -30%; also: % is scaled to controls: 0 for no effect and ±100 for the full control effect
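Fluorescence at 525 nm excitation and 598 nm emission measured inhibition of the coupled detection system without aldolase. Compounds (at 57.5 uM final) were preincubated 10 min at room temperature with coupling enzyme reagent before a 20 min substrate/AmpLite Red step.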
EPAC1 antagonist: qHTS for Antagonist of cAMP-regulated guanine nucleotide exchange factor 3 (EPAC1): primary screen | Rap guanine nucleotide exchange factor 3 (Homo sapiens), O95398 | EPAC1 GEF assay, Rap1b-BODIPY-GDP exchange fluorescence | Potency, µM (top dose mostly 115 µM), without a hit: at the highest dose activity change, negative = inhibition, usual class: inhibitors | hit rate 0.14% among 360,000;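 also: potency is read from the fitted curve at half-maximal effect; plate controls were vehicle for no effect and positive control for full effect; nearly all actives have a fitted effect of over 50% in size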
EPAC2 ag: qHTS for Agonist of cAMP-regulated guanine nucleotide exchange factor 4 (EPAC2): primary screen; Potency, µM (doses to about 154 µM), inactives show top-dose activation, hits mostly activators; hit rate 0.079% among 360,000; EPAC2 activation, biochemical qHTS; response scale: 100% = 6.5 mM cAMP response; also: potency is read from the fitted curve at half-maximal effect; nearly all actives have a fitted effect of over 50% in size
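EPAC2 (100 nM) mixed with Rap1B loaded with BODIPY-GDP (250 nM) plus 50 uM unlabeled GDP; compounds pinned in, 5 min RT, then read every 5 min for 30 min (ex 480, em 540 nm). Normalized to cAMP control.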
EPAC2 antagonist: qHTS for Antagonist of cAMP-regulated guanine nucleotide exchange factor 2 (EPAC2): primary screen; hit rate 0.18% among 360,000; Potency, µM (doses to about 114 µM), without a hit: at the highest dose activity, negative = inhibition, hits mostly inhibitors; Rap guanine nucleotide exchange factor 4 (Homo sapiens), Q8WZA2; EPAC2 GEF exchange of Rap1B-BODIPY-GDP, fluorescence; also: potency is read from the fitted curve at half-maximal effect; % is scaled to controls: 0 for no effect and ±100 for the full control effect; nearly all actives have a fitted effect of over 45% in size
Starred values were filed as active, the others as inactive; ? = inconclusive; / = not tested or not shown; ! = not confirmed by another sample; [ ] = dose if it differs, or a comment. Rows were chosen to be rich in hits. Some 0.87% of all compounds tested hit in one or more screens of this group. Unless noted, calls follow the shape of the dose curve; as a rule, active = well fitted curve in the direction sought with a large enough effect; inconclusive = small, poorly fitted or top-dose-only effect, or another doubt; inactive = no such curve, though single readings can be large; an effect the other way counts as inactive or inconclusive.

SMILES	USP1 inh	EPAC1 agonist	FBPA coupling cs	EPAC1 antagonist	EPAC2 ag	EPAC2 antagonist
CCN(CC(=O)Nc1c(C(=O)OC)[nH]c2ccc(C)cc12)c1ccc2c(c1)OCO2	-22.1%	18.4%	-38.0*	-28.7%	15.4%	-6.9%
CC1=C(C(=O)Nc2ccccc2)C(c2ccccc2[N+](=O)[O-])NC(=O)N1 (stereo not given)	-15.6%	-7.6%	-4.4	-0.8%	2.6%	-8.5%
NC(CO)C(=O)NNCc1ccc(O)c(O)c1O (stereo not given)	?	-25.1%	-53.5*!	11.0%	9.5%	8.4%
NNc1nc(C(F)(F)F)nc2ccccc12	-4.2%	4.5%	-2.0	2.0%	0.7%	5.3%
O=[N+]([O-])c1ccccc1-c1ccc(/C=N/n2cnnc2)o1	-2.8%	12.6%	2.7	-4.8%	9.0%	-0.3%
CC(C)NC(=O)/C(C#N)=C\c1ccc(N(C)C)o1	?	-2.5%	2.9	-0.1%	1.5%	-5.1%
O=C(COC(=O)CNC(=O)c1ccccc1F)NCCC1=CCCCC1	3.9%	-5.5%	0.2	2.1%	-3.2%	-4.7%
CCN(CC1COc2ccccc2O1)C(=O)CN1C(=O)NC(C)(c2ccc(C)cc2)C1=O (stereo not given)	-23.8%	56.2µM*	/	-16.2%	3.0%	8.6%
O=C(Nc1ccccc1Cl)c1csc(-c2cccnc2)n1	-18.3%	6.4%	0.1	-17.5%	-1.8%	-6.2%
Cc1cccc(C)c1N(CC(=O)Nc1cc(Cl)ccc1Oc1ccccc1)S(C)(=O)=O	-20.7%	8.2%	-4.0	-26.5%	12.7%	-2.8%
COc1ccccc1CNC(=O)c1ccc2c(c1)N(Cc1cccc(Cl)c1)C(=O)c1ccccc1S2(=O)=O	2.9%	/	/	/	/	/
Cc1ccc(C)c(S(=O)(=O)N2CCN(C(=O)CCCc3c[nH]c4ccccc34)CC2)c1	-15.4%	112µM*	/	-22.3%	14.7%	-7.2%
C/C(=N\Nc1nc(-c2cc(C)ccc2C)cs1)c1cc2c(ccc3ccccc32)oc1=O	-4.7%	-3.0%	-2.7	?	16.0%	-3.6%
COc1cc(/C=C(\C#N)c2nc3ccc(C)cc3[nH]2)cc([N+](=O)[O-])c1O	?	-2.8%	-8.0	28.2µM*	6.3%	?
CC(=O)N(C1=C(N)C(=O)c2ccccc2C1=O)C(C)C	?	8.0%	-43.1*	-0.6%	8.2%	-3.7%
O=C(Cn1ccc(=O)[nH]c1=O)c1ccc([N+](=O)[O-])o1	-26.7%	100µM*	/	7.0%	?	14.2%
OCCCNC(=S)Nc1ccc(Br)cc1Cl	-12.3%	-0.4%	3.9	20.2%	2.5%	17.8%
S=c1[nH]nc(-c2cc(-c3ccccc3)n[nH]2)n1/N=C/c1ccc(Cl)c(Cl)c1	2.8%	63.1µM*	2.4	56.2µM*	4.7%	?
CCOc1ccc(CCNC(=O)CCc2cn(Cc3ccccc3F)c3ccccc23)cc1OCC	-20.3%	/	/	/	/	/
COc1ccccc1/C=N/NC(=O)c1c(-c2ccccc2)noc1C	-25.4%	-3.3%	-33.8*	-6.2%	2.3%	5.5%
COc1cc(NC(=O)CSc2nc(-c3cccs3)cc(C(F)(F)F)n2)cc(OC)c1OC	-30.2%	/	/	/	/	/
COc1ccc(OC)c(Nc2nnc(C)c(=O)[nH]2)c1	-13.2%	1.8%	-1.5	9.9%	4.5%	2.7%
CN1C(=O)/C(=C/C=C2/CCCN2C)N(C)C1=S	-26.2%	-16.2%	-42.4*	?	-12.7%	?
Cc1ccc(NC(=O)CSc2ccccc2)cc1S(=O)(=O)N1CCCCC1	-13.5%	16.3%	/	-7.8%	7.2%	-2.4%
CCN(CC)c1ccc(/C=C(/C#N)c2nc3ccc(C)cc3[nH]2)c(OC(C)C)c1	25.1µM*	?	-1.4	1.4%	?	1.0%
SMILES	USP1 inh	EPAC1 agonist	FBPA coupling cs	EPAC1 antagonist	EPAC2 ag	EPAC2 antagonist
Cc1cccc(N(Cc2ccccc2)C(=O)CSC(C)C(=O)Nc2cc(C)on2)c1 (stereo not given)	-9.7%	112µM*	/	-11.6%	5.4%	-6.9%
CC(C)(C)NC(=O)NC(=O)CN1CCc2ccccc21	-8.2%	-2.6%	-39.1*	0.9%	12.3%	?
CCN(c1ccccc1)S(=O)(=O)c1ccc(Cl)c(NC(=O)COC(=O)c2cc(O)c3ccccc3c2O)c1	/	/	-30.7*	/	/	/
CCOc1ccccc1Nc1nnc(Cc2ccccc2Cl)c(=O)[nH]1	-13.9%	6.0%	-1.4	-3.8%	0.0%	2.6%
CCOC(=O)c1c(-c2ccc(Cl)cc2)csc1NC(=O)CNCc1ccco1	-20.6%	-2.6%	-6.3	2.9%	14.5%	-8.9%
NC(=O)c1cc2ccccc2oc1=NCc1ccccc1	-6.8%	-1.9%	-2.2	-11.2%	9.4%	2.4%
CC(C)(C)CC(C)(C)NC(=S)Nc1ccc2nc(-c3ccccn3)c(-c3ccccn3)nc2c1	-19.8%	22.0%	-55.6*	-25.7%	12.7%	-4.8%
NC(=O)c1cc2ccc(O)cc2oc1=NCc1ccccc1	?	19.1%	0.5	15.0%	100µM*	36.2%
CNc1nc(-c2ccc3c(c2)OCO3)nc2ccccc12	/	/	-4.9	/	/	/
CCc1ccc(S(=O)(=O)/N=C2\C=CC(=O)c3ccccc32)cc1	/	/	-49.7*	/	/	/
COc1cc(C)nc(N2CCCC(C(=O)Nc3cc(Cl)ccc3OC)C2)n1 (stereo not given)	4.0%	12.2%	0.0	1.7%	-19.7%	25.1µM*
COc1cc2nc(N3CCN(c4cc(C)ccc4C)CC3)nc(N)c2cc1OC	-22.4%	12.9%	-3.4	-21.3%	26.3%	-6.3%
O=C1c2ccccc2-c2onc3ccc(NCc4ccco4)c1c23	43.5%	?	-42.8*	102.1%	?	252.2%
N=C1/C(=C\c2coc3ccccc3c2=O)C(=O)N=C2SC=CN12	28.2µM*	89.1µM*	-0.5	60.4%	112µM*	157.2%
COCOCCn1cc(CN2CCS(=O)(=O)N(Cc3ccc(-c4ccc(F)cc4)cc3)C(CC(C)C)C2=O)nn1 (stereo not given)	-9.2%	-19.1%	/	-17.2%	1.0%	12.6µM*
COc1ccccc1NC(=O)c1sc2nc(C)c(C(=O)Nc3ccc(C)cc3C)c(-c3ccc(C)o3)c2c1N	31.6µM*	/	/	/	/	/
COc1ccc2oc(C(=O)Nc3ccc(N4CCOCC4)cc3)c(C)c2c1	-10.8%	63.1µM*	/	?	-2.3%	9.5%
CCOc1cc(/C=C2\C(=O)N(c3nc(-c4ccc(Br)cc4)cs3)N=C2c2ccccc2)ccc1O	?	-4.6%	1.9	35.5µM*	-14.0%	3.0%
CC(C)(C)c1nnc2sc(SCC(=O)N3CCCCC3)nn2c1=O	-14.5%	-10.6%	/	10.7%	8.5%	8.3%
